Results: ChEMBL document CHEMBL3988442, “University of Dundee, Small-Polar-MMV Screening Library” (2021)
For some assays here: Potency and affinity values are given separately.

How the values were obtained:
Design in all cases: scale not given: direction of the effect not stated beside the values
[1] = target: Protein translocase subunit SecA (Escherichia coli (strain K12)) (UniProt P10408); assay: Assay to Identify E. coli SecA ATPase Inhibitors; format: functional; settings: 30 µM
[2] = target: T1, Ubiquitin-activating enzyme e1, putative (Leishmania donovani (strain BPK282A1)) (UniProt E9BSI1); assay: Leishmania donovani Ubiquitin Activating Enzyme (LdE1); format: functional; settings: 30 µM
T1 sequence (whole entry): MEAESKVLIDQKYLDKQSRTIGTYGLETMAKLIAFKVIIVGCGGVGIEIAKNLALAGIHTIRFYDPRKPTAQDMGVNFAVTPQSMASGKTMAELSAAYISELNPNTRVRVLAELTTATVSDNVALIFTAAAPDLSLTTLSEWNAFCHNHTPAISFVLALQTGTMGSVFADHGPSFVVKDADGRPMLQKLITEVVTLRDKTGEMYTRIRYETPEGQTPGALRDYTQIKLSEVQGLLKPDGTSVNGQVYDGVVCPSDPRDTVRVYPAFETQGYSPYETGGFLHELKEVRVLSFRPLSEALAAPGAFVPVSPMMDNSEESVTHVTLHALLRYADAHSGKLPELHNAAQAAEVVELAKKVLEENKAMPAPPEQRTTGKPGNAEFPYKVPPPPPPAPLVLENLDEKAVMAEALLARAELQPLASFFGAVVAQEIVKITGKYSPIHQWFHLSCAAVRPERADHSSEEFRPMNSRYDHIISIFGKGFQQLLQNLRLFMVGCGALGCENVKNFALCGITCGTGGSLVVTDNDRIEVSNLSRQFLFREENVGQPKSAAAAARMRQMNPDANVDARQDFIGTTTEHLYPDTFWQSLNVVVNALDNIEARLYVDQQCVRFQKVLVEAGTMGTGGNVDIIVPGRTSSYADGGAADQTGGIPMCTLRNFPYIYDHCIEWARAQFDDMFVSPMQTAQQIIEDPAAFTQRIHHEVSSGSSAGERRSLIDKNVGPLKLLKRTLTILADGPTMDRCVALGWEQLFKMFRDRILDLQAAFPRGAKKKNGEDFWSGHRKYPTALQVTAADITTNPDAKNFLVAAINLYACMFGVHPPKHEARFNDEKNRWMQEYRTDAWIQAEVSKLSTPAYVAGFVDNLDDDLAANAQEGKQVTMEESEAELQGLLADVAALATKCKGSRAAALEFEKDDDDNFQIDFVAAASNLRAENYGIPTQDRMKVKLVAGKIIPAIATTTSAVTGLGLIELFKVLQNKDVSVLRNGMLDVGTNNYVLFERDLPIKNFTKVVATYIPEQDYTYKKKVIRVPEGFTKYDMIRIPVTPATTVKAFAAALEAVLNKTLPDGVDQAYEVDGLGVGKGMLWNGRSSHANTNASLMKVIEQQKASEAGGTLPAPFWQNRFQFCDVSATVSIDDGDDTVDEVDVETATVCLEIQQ

[3] = target: AMP-activated protein kinase, AMPK (Homo sapiens) (UniProt P54646+O43741+P54619+Q9UGJ0+Q9Y478+Q13131+Q9UGI9); assay: AMP-dependent Kinase enzyme assay. An in vitro enzyme assay that detects ADP turnover that is directly proportional to AMPK activity. This uses naive AMPK that is activated during the assay with MK-8722; format: functional; settings: 30 µM
[4] = target: Sialic acid-binding Ig-like lectin 9 (Homo sapiens) (UniProt Q9Y336); assay: Hs-Siglec9 ALPHAscreen SOP 20170721; settings: 10 µM
[5] = tested on: Trypanosoma cruzi; assay: Trypanosoma cruzi phosphomannomutase and mannose-1-phosphate guanylyltransferase assay; format: functional; settings: 10 µM
[6] = target: T2, Arginase-2, mitochondrial (Homo sapiens) (UniProt P78540); assay: in vitro enzyme assay to detect the production of urea directly proportional to the activity of Arginase II; format: functional; settings: 33.3 µM; also: in the data most compounds retested in dose-response had high values
T2 sequence (whole entry): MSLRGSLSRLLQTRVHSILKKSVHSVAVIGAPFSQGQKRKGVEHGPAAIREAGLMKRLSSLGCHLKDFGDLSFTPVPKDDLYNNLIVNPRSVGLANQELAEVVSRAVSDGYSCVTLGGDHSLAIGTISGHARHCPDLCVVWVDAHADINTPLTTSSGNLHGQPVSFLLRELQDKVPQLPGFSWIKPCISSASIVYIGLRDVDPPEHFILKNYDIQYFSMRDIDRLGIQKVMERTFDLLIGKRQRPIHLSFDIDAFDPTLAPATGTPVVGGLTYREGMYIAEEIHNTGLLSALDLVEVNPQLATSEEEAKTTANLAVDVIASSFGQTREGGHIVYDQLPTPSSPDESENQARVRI

[7] = target: T3, Proteasome subunit beta (Trypanosoma cruzi) (UniProt O96673); assay: Trypanosoma cruzi proteasome chymotrypsin-like activity (TcProtChymo) assay.; also: in the data most compounds retested in dose-response had high values; format: functional; settings: 9.37 µM
T3 sequence (whole entry): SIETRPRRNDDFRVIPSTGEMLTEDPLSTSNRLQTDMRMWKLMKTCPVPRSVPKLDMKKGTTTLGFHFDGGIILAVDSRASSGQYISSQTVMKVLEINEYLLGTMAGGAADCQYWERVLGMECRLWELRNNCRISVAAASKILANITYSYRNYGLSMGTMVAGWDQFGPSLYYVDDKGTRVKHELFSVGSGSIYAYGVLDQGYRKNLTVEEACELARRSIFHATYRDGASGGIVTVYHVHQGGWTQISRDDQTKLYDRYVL

[8] = species: Homo sapiens; assay: To identify inhibition of the IFN signalling (Jak-Stat) pathway via expression of an eGFP reporter gene under the control of an IFN-stimulated response element (ISRE) containing MxA promoter.; format: functional; settings: 30 µM
[9] = target: T4, Tyrosyl-tRNA synthetase, putative (Trypanosoma cruzi (strain CL Brener)) (UniProt Q4DSP6); assay: Trypanosoma cruzi tyrosyl tRNA synthetase (TcYRS) _High Tyrosine SOP; format: functional; settings: 30 µM; also: in the data most compounds retested in dose-response had high values
T4 sequence (whole entry): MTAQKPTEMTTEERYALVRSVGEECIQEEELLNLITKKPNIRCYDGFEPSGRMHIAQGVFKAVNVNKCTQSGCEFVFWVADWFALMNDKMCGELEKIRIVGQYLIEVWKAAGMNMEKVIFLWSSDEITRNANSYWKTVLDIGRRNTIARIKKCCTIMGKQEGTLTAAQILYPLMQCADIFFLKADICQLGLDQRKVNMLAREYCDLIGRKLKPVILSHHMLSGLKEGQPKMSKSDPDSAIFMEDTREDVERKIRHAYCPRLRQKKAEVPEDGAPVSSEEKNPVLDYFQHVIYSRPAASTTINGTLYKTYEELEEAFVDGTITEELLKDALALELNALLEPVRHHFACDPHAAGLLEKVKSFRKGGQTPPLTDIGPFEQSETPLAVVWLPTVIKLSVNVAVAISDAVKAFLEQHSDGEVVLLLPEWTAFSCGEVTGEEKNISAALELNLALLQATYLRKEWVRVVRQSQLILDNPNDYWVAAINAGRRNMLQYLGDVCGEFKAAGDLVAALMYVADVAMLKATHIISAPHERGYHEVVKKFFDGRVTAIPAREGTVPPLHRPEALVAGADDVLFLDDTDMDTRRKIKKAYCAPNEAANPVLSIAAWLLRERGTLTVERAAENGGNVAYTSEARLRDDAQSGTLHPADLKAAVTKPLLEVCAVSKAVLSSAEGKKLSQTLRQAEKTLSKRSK

[10] = target: T4, Tyrosyl-tRNA synthetase, putative (Trypanosoma cruzi (strain CL Brener)); assay: Trypanosoma cruzi tyrosyl tRNA synthetase (TcYRS) SOP; format: functional; settings: 30 µM
[11] = target: Chromo domain-containing protein 1 (Saccharomyces cerevisiae (strain ATCC 204508 / S288c) (Baker's yeast)) (UniProt P32657); assay: ScCHD-1 Enzyme Inhibition Assay; format: functional; settings: 30 µM; also: in the data most compounds retested in dose-response had high values
Chain of Chromo domain-containing protein 1 (Saccharomyces cerevisiae (strain ATCC 204508 / S288c) (Baker's yeast)) (P32657 whole entry, the tested form may be a part): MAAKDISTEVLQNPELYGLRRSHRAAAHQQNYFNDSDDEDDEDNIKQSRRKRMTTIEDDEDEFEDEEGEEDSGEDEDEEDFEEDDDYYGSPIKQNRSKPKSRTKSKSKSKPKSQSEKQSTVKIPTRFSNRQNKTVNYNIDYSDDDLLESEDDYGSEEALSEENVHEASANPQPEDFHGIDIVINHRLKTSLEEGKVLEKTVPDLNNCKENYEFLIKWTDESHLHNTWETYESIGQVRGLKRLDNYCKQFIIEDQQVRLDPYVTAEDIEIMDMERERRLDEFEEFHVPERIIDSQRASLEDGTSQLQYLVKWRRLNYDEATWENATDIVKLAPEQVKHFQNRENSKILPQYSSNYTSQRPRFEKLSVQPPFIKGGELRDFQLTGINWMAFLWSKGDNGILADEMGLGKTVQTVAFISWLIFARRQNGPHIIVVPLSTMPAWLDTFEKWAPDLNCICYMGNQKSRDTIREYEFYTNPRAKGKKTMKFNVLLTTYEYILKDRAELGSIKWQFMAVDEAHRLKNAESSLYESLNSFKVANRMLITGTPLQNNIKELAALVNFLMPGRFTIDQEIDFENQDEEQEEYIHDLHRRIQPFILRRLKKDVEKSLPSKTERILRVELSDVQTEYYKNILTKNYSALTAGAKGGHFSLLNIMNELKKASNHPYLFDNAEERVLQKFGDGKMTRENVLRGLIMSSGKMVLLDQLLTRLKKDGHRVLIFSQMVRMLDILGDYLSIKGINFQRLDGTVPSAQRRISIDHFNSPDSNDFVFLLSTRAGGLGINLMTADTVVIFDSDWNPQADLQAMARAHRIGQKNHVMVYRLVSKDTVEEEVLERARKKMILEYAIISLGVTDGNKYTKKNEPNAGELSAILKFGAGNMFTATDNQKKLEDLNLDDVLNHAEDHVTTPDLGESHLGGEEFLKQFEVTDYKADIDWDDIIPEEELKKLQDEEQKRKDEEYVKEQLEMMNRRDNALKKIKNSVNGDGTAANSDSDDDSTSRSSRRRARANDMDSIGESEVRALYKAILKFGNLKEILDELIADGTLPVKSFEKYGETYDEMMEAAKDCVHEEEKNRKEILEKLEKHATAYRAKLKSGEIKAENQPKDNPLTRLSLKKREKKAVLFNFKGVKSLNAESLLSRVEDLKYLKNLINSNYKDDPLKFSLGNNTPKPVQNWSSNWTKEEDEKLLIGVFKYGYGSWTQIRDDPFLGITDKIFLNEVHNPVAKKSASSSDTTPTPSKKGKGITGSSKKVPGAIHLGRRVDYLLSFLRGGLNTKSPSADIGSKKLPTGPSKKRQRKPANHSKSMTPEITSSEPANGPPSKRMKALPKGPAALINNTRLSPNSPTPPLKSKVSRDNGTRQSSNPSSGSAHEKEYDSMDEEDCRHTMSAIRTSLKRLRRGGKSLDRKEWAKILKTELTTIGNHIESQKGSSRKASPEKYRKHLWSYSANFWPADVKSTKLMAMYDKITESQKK

Chain of Protein translocase subunit SecA (Escherichia coli (strain K12)) (P10408 whole entry): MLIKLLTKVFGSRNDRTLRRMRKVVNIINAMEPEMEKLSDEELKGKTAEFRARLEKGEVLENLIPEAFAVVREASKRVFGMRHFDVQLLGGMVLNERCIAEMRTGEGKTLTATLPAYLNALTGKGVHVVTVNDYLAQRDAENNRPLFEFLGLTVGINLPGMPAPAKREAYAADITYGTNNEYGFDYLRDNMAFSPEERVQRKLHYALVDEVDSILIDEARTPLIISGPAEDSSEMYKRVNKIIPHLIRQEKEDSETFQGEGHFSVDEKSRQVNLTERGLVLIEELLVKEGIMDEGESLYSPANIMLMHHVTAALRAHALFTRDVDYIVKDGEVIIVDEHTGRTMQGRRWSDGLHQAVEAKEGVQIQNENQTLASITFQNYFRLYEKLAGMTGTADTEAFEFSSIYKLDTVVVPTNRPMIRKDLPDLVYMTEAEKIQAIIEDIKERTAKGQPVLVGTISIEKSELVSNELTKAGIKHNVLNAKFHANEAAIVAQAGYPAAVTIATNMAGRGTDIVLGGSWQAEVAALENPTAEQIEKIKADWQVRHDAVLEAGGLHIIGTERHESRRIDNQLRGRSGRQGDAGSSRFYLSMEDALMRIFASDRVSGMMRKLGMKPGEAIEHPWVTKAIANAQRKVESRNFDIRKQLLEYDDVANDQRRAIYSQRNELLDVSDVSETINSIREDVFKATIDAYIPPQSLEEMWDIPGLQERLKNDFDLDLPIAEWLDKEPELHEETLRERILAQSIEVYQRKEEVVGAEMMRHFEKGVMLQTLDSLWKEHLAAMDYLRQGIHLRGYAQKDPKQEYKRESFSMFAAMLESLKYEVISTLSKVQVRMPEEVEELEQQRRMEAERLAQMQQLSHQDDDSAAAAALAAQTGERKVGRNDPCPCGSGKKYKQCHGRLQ
Chain of Sialic acid-binding Ig-like lectin 9 (Homo sapiens) (Q9Y336 whole entry): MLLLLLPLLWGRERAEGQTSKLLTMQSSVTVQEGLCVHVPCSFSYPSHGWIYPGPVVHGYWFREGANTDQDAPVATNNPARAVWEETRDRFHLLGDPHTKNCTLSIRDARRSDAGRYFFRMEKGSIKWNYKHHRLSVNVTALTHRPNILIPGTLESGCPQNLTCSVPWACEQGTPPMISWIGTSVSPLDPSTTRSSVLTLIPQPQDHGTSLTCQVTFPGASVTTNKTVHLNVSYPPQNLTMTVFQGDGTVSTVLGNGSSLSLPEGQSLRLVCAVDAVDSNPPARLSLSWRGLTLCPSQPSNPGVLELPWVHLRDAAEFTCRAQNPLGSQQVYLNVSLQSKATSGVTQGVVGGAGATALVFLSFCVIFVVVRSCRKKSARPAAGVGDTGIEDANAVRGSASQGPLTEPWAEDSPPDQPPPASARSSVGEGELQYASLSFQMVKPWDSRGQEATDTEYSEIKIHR

| SMILES | Percent Effect [1] [%] | Percent Effect [2] [%] | Percent Effect [3] [%] | Percent Effect [4] [%] | Percent Effect [5] [%] | Percent Effect [6] [%] | Percent Effect [7] [%] | Percent Effect [8] [%] | Percent Effect [9] [%] | Percent Effect [10] [%] | Percent Effect [11] [%] |
| --- | --- | --- | --- | --- | --- | --- | --- | --- | --- | --- | --- |
| COc1cccc(CN(C)C(=O)CN2CC(n3nc(C)cc3C)C2)c1 | -0.578 | -73.7 | 0.521 | -5.84 | 1.27 | 1.18 | 24.3 | 23.1 | 26.6 | 39 | -4.54 |
| CCc1nccc(CN2CCCC(c3nn(C)c(=O)n3CC)C2)n1 (configuration not stated) | -3.27 | 8.11 | -2.62 | 37.3 | 2.64 | 8.19 | -1.63 | 2.84 | 4.3 | 13.6 | -3.17 |
| Cc1cc(C)cc(OCCC(=O)N2CCCC(n3cncn3)C2)c1 (configuration not stated) | -0.911 | -8.11 | 0.29 | 4.17 | 8.08 | -5.73 | -5.21 | 4.81 | 0 | 3.66 | 1.95 |
| Cc1nc(N2CCCC2)ncc1-c1cc(O)nc(N2CCCC2)n1 | -4.52 | -1.33 | 4.03 | 6.18 | -4.13 | -2.64 | 7.76 | -0.506 | 2.12 | 0 | -1.52 |
| CCc1cnc(CN(C)C2CCN(CCc3cccs3)C2)o1 (configuration not stated) | -4.76 | 15.8 | -3.51 | -0.997 | -2.89 | -5.4 | 12.3 | 2.05 | 10.3 | 18.5 | -5.25 |
| CC(=O)N1CCC(C(=O)c2cc(C)cnc2N)CC1 | -3.36 | 10.7 | 3.67 | 3.51 | 3.15 | 3.03 | 7.67 | 17.4 | 4.25 | 11.5 | -4.18 |
| CCCNC(=O)Cn1cc(-c2ccccc2)cn1 | -4.24 | 8.86 | 12.1 | -0.382 | -5.64 | -0.645 | 4.97 | 8.94 | 2.08 | 7.59 | -18.4 |
| CN(Cc1cnn(C)c1)C(=O)NC1CCN(c2ncccn2)CC1 | -7.21 | 13 | 1.2 | -4.13 | -10.7 | -0.356 | 6.25 | 25.2 | 1.94 | 2.44 | -8.45 |
| COCc1ccc(CNC(=O)C2=NN(c3ccccc3)C(=O)CN2)cc1 | -0.976 | 5.41 | 6.06 | -1.63 | -9.09 | 1.24 | 14 | 53.6 | 3.23 | 13.6 | -4.43 |
| COc1cccc(NC(=O)N(CCO)Cc2ccsc2)c1 | -3.38 | -6.94 | 1.15 | -5.41 | -4.96 | -4.42 | 12.3 | 11.8 | 3.16 | 5.13 | -4.52 |
| O=C(NCc1ccc(OCC2CC2)nc1)c1c(F)cccc1F | -0.518 | 2.63 | 4.21 | -0.689 | -5.16 | -11.8 | 15.1 | 11.7 | 3.19 | 7.79 | -4.74 |
| CC(=O)N(Cc1ncc(C)o1)C1CCN(Cc2cccc(C#N)c2)C1 (configuration not stated) | -5.59 | 5.41 | -3.95 | 9.41 | -2.44 | -1.74 | 5.24 | 5.84 | 0 | 1.24 | -0.172 |
| Cc1ccccc1CNC(=O)Cc1c(C)nc2cc(=O)[nH]n2c1C | -2.72 | 13.2 | -32.1 | 17.4 | 4.13 | -4.21 | 4.18 | 2.25 | 9.31 | 17.1 | -11.1 |
| Nc1cc(N2CCCC2c2cnccn2)ncn1 (configuration not stated) | -0.532 | 9.46 | -1.66 | -2.65 | 2.96 | -5.34 | 14.8 | 2.07 | 8.6 | 14.3 | -13.1 |
| CC(=O)Nc1nc(CN2CCCC2c2cnn(C)c2)cs1 (configuration not stated) | -7.62 | 20.2 | -9.48 | 17.6 | 9.54 | -6.46 | 6.31 | -5.41 | 7.39 | 21.5 | -5.9 |
| Nc1cc2c(nn1)CCN(C(=O)c1cccc3c1OCCO3)C2 | 0.377 | 2.6 | -2.26 | 6.77 | 8.24 | 0.356 | 4.05 | 10.7 | 5.83 | 12.2 | -10.5 |
| CCCc1noc(CCC(=O)N2CCCC2c2ccsc2)n1 (configuration not stated) | -3.59 | -55.7 | 0.791 | 6.07 | 1.6 | -2.28 | -0.409 | -2.86 | -2.46 | -1.27 | -4.16 |
| CCC1=N[C@@]2(CC[C@@H]3CN(Cc4ccc(Cl)cc4)C[C@@H]32)C(=O)N1C | -4.15 | 2.7 | 3.53 | 4.31 | -0.0978 | -13.1 | 16.4 | 14.7 | 0 | 2.56 | 2.84 |
| CC(C)CCN1CCC2(CC1)CN(C(=O)c1cnccn1)CCO2 | -4.82 | 2.67 | 2.65 | 7.36 | 0.772 | -57.9 | 0.855 | -13.7 | 4.17 | 12.5 | -3.24 |
| Cc1ccc(CC2CCCN2CC(=O)NCc2ccccn2)cc1 (configuration not stated) | -7.47 | -5.26 | -11.2 | 3.27 | -1.66 | 2.37 | 8.53 | -4.78 | 7.45 | 13 | -2.14 |
| O=C(C1CCCc2[nH]ncc21)N1CCCCCC1 (configuration not stated) | -3.72 | 5.41 | -4.75 | 2.71 | -2.64 | -1.24 | 11.2 | 0.454 | 2.15 | 6.17 | -3.22 |
| Cc1ccc(Nc2nccc(C3CN(CC(N)=O)C3)n2)nc1 | -6.39 | 20.3 | 2.38 | 3.4 | 7.12 | -5.8 | 17.2 | 10.7 | 8.6 | 24.7 | -14.1 |
